Screening data as filed in PubChem BioAssay.
HCMV inh = inhibitors of human cytomegalovirus. HFF cells, HCMV-luciferase reporter, 72 h; active compounds read low. 410,000 compounds, 4.5% hits. activity change, negative = inhibition, % at 57.5 µM; in the data active = activity change below about -60%; inconclusive = no clear call, values can overlap the other calls; inactive = above about -39%
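Steps: HFFs plated, 16 h 37C; compounds added; HCMV-luciferase added to MOI 1 PFU/cell; 72 h 37C; OneGlo reagent, 5 min room temperature; luminescence read, normalized to controls.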
TbPYK inhibitor = blocks Trypanosoma brucei pyruvate kinase; TbPYK enzyme, Kinase-Glo Plus ATP luminescence, 45 min; Potency, µM (top dose mostly 76.8 µM), usual class: inhibitors; 410,000 compounds, 0.12% hits; note: nearly all actives have a fitted effect of over 50% in size
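ADP (130 uM final) triggers the TbPYK reaction after compound addition; incubation is 45 min at room temperature. Kinase-Glo Plus is then added and luminescence imaged. Normalized data are fitted to concentration-effect curves.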
Vaccinia mCherry = inhibitors of vaccinia virus infection (mCherry reporter signal). AID 720579. 310,000 compounds, 0.63% hits. Potency, µM (series often up to 36.5 µM), actives largely listed as inhibitors. Vaccinia virus mCherry reporter infection, fluorescence; calls by dose curve; tested in A549 cells; note: nearly all actives have a fitted effect of over 35% in size
Vaccinia Venus = inhibitors of vaccinia virus (Venus reporter); Vaccinia virus Venus reporter expression, fluorescence; Potency, µM (highest dose often 36.5 µM), hits mostly inhibitors; 330,000 compounds, 0.46% hits; calls by dose curve; tested in A549 cells; note: nearly all actives have a fitted effect of over 30% in size
LmPK inh = inhibitors of Leishmania mexicana pyruvate kinase; 290,000 compounds, 0.37% hits; purified LmPK, Kinase-Glo ATP luminescence, 1 h; Potency, µM (titrated, usually from 57.5 µM), hits mostly inhibitors
Target sequence (Q27686 whole entry, looked up): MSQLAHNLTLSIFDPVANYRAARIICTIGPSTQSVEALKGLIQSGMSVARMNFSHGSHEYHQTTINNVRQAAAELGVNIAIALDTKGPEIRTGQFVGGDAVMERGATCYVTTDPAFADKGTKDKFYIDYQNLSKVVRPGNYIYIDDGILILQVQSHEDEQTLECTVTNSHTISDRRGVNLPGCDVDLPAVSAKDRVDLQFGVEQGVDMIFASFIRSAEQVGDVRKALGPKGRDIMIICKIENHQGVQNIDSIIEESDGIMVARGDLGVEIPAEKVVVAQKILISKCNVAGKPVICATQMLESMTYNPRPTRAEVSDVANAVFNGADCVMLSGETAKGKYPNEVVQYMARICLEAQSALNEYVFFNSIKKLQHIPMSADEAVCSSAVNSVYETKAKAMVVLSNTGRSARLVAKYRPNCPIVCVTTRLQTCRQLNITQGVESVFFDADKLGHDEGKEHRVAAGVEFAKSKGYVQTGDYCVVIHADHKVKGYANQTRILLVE
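Kinase-Glo luminescence read after 1 h RT reaction of 0.1 nM LmPK with 0.5 mM PEP and 0.1 mM ADP. Activity scaled between uninhibited and enzyme-free controls.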
A number is an active result; 0 = inactive; ? = inconclusive; - = no result given; + = active, no number; [ ] = remark or other dose. Hits are enriched below; roughly 5% of the tested compounds scored in any of these assays. Unless noted, calls come from the whole dose curve; as a rule, active = well fitted curve in the direction sought with a large enough effect; inconclusive = small, poorly fitted or top-dose-only effect, or another doubt; inactive = no such curve, though single readings can be large; an effect the other way counts as inactive or inconclusive.

SMILES	HCMV inh	TbPYK inhibitor	Vaccinia mCherry	Vaccinia Venus	LmPK inh
C/C=C(\C)C(=O)Nc1cccc(C2=NOC3(C2)C[C@H](C(N)=O)N(C(=O)CC#N)C3)c1 (stereo not given in full)	0	0	0	0	0
C=C1C(=O)[C@]23C[C@H]1CCC2[C@@]1(C)C(C[C@@H]3O)[C@](C)(C(=O)OC)CC[C@@H]1O (stereo not given in full)	-102	0	8.9µM	?	-
CCCC(=O)N1c2nc(C(C)C)nn2C2(CCCCC2)[C@@H]2CCCC[C@@H]21	-75	0	0	0	-
O=C(Cn1ccc2ccccc2c1=O)NCCC(=O)N1CCN(c2cccc(C(F)(F)F)c2)CC1	0	0	-	-	0
Cc1ccc(-c2c[nH]c(=S)n2-c2ccccc2F)cc1	-64	0	0	0	?
CCn1c(C)nc2cc(C(=O)N/N=C/c3cccc(O)c3O)ccc21	0	0	13µM	?	0
COc1ccc(OC)c(NC(=O)Cc2c(C)n(C(=O)c3ccc(Cl)cc3)c3ccc(OC)cc23)c1	-70.7	0	0	0	-
Cc1csc(-c2nc3ccccc3n2C(C(=O)NC(C)(C)C)c2cc3ccccc3o2)c1 (stereo not given)	0	-	0	0	-
O=C(N/N=C/c1ccc([N+](=O)[O-])o1)c1cc2c(ccc3ccccc32)o1	-72	0	-	-	0
Cn1cc(CN2CCC(n3nccc3NC(=O)CCc3ccccc3)CC2)cn1	0	0	0	0	0
COc1cc2c(C(=O)O)c(C)n(CC(C)C)c2c2ccccc12	0	0	-	0	0
Cc1ccc(S(=O)(=O)c2cnc(-c3ccccc3)nc2N2CCN(C)CC2)cc1	0	0	-	-	0
Cc1cccc(NC(=O)Nc2ccccc2)n1	-65	0	0	0	0
Cc1ccc(C(=O)N2c3ccccc3N(Cc3ccccc3)C(=O)C2(C)C)cc1	-93	0	0	0	0
Cc1ccc(N2C(=O)C3C4C=CC(CC4)C3C2=O)cc1[N+](=O)[O-] (stereo not given)	0	0	-	-	0
Cn1c(=O)[nH]c(=O)c2c1nc(Br)n2Cc1cccc(Br)c1	-82	0	0	0	0
CCOc1ccc(OCCC(=O)N2CCN(S(=O)(=O)c3cccc(F)c3)CC2)cc1	0	0	0	0	-
Cn1c(=O)[nH]c(=O)c2c1nc(Br)n2CCCSc1nc2ccccc2o1	-61	0	-	-	0
COC(=O)C1=C(N)OC2=C(C(=O)CC(C)(C)C2)C1c1cccs1 (stereo not given)	0	0	-	-	0
NNc1ccc2c(C(F)(F)F)cc(C(F)(F)F)nc2n1	0	0	0	0	0
CCCOc1ccc(CN2C(=O)C(=O)c3cccc(C)c32)cc1	0	0	0	0	-
CCc1sc(C(=O)NCCc2ccc(S(N)(=O)=O)cc2)cc1C	0	0	0	0	0
O=c1[nH]c(-c2ccc(Cl)cc2)nc(=S)[nH]1	0	0	-	-	0
O/N=C/c1ccc(-c2cc(Cl)ccc2Cl)o1	-62.5	0	0	0	0
O=C(Nc1ccccn1)c1cc(-c2cccc(Cl)c2)nc2ccccc12	-71.3	0	0	0	0
SMILES	HCMV inh	TbPYK inhibitor	Vaccinia mCherry	Vaccinia Venus	LmPK inh
Cc1ccc(C(c2sc3ncnn3c2O)N2CCCCC2)cc1 (stereo not given)	0	0	0	0	0
COc1ccc(/C=C/C(=O)Nc2ccncc2)cc1OC	0	0	0	0	0
Cc1cccc(NS(=O)(=O)c2ccc3c(c2)CCN3C(=O)C2CCC2)c1	-66.3	0	0	0	-
CCC(c1nnnn1C(C)(C)C)N(CCOC)Cc1cc2cccc(C)c2n2nnnc12 (stereo not given)	-	-	-	-	0
COc1cccc(/C=N/NC(N)=S)c1OCc1ccccc1Cl	-78	0	?	?	0
Cc1ccc(C(=O)O/N=C(\N)c2ccccn2)c(C)c1	-69.5	?	0	0	6.31µM
O=C1CSc2ccc(S(=O)(=O)N3CCN(c4ccccc4)CC3)cc2N1	0	0	-	-	0
CCCc1cc2c(=O)c(-c3ccc4c(c3)OCCO4)c(C)oc2cc1OS(C)(=O)=O	?	0	?	?	0
